Activity calls are given as the source filed them. The calls were made as follows: active = hit-call score of the fitted dose curve at least 0.9, where 1 is the maximum; inactive = score below 0.9.
test: APR_HepG2_MitoMembPot_72hr: Apredica 72-hour HepG2 Assay for Mitochondrial Membrane Potential (AID 2282917); conditions: imaging, actives raise or lower the signal
Procedure: APR_HepG2_72hr is a cell-based, multiplexed-readout assay that uses HepG2, a human liver cell line, with measurements taken at 72 hours after chemical dosing in a 384-well plate.APR_HepG2_MitoMembPot_72hr is one of 10 assay component(s) measured or calculated from the APR_HepG2_72hr assay. It is designed to make measurements of dye binding, a form of membrane potential reporter, as detected with fluorescence intensity signals by HCS Fluorescent Imaging technology.Data from the assay component APR_HepG2_MitoMembPot_72hr was analyzed into 1 assay endpoint. This assay endpoint, APR_HepG2_MitoMembPot_72hr, was analyzed with bidirectional fitting relative to DMSO as the negative control and baseline of activity. Using a type of membrane potential reporter, gain or loss-of-signal activity can be used to understand changes in the signaling. Furthermore, this assay endpoint can be referred to as a primary readout, because this assay has produced multiple assay endpoints where this one serves a signaling function. To generalize the intended target to other relatable targets, this assay endpoint is annotated to the cell morphology intended target family, where the subfamily is organelle conformation.
Cells were treated with dimethyl sulfoxide (DMSO) as a solvent control at a final concentration of 0.5% v/v or with compounds in DMSO with a resulting final DMSO concentration of 0.5% v/v. Compound treatment was done at concentrations of 0.39, 0.78, 1.56, 3.12, 6.24, 12.5, 25, 50, 100, and 200 uM in duplicate on each plate. Cells were treated with compounds for 1, 24, or 72 hr. Carbonyl […] m-chloro-phenylhydrazone (CCCP) and taxol were used as positive controls for mitochondrial function and cytoskeletal stability, respectively; DMSO served as the negative control for this experiment. Cells were fixed by the direct addition of 50 uL formaldehyde in Hank's Balanced Salt Solution (HBSS) to a final concentration of 3.7%. After incubation in the fixation medium for 30 min at room temperature (293-298 K), cells were rinsed twice with HBSS and treated with cell permeabilization buffer (16 uL of 0.5% Triton X-100) for 10 min at room temperature (293-298 K) before labeling. For mitochondrial membrane potential and mitochondrial measurements, pre-fixed cells were incubated with 50 uL of MitoTracker Red CMXRos (Invitrogen) at a concentration of 250 nM for 30 min before fixation. In the remaining cases, post-fixed cells were labeled by incubation with a multiplexed mixture of primary antibodies in HBSS for 60 min at room temperature (293-298 K) to detect immunoreactivity of c-Jun (1:500), phospho-histone H3 (1:100), phospho-histone H2A.x (1:200), p53 (1:400), alpha-tubulin (1:200) and Hoechst 33342 (2 ug/mL). Cells were labeled for multiplexed imaging on two separate plates: a) Hoechst 33342, MitoTracker Red, phospho-histone H3, and alpha-tubulin, and b) Hoechst 33342, phospho-histone H2A.x, and c-Jun. A final rinse with HBSS (50 uL) was performed before analysis. The primary and secondary antibodies for the proteins were phospho-histone H3 (rabbit anti-phospho-histone H3 and FITC-donkey anti-rabbit IgG), phospho-histone H2A.x (mouse anti-phospho-histone H2A.x and FITC-donkey anti-mouse IgG), c-Jun (rabbit anti-phospho-c-Jun and Cy3-donkey anti-rabbit IgG), p53 (sheep anti-p53 and Cy5-donkey anti-sheep IgG), alpha-tubulin (mouse anti-alpha-tubulin and Cy5-donkey anti-mouse IgG). These antibodies are available as the CellCiphr HepG2 assay kit (Millipore).Digital images of each well were captured using a Cellomics ArrayScan VTI (Thermo Scientific Cellomics) (0.8 NA objective, 0.63x optical coupler, and XF-93 filter set) at 20x magnification. The images were acquired using the autofocus feature of the ArrayScan instrument, which entails the following steps. First, the camera focuses on channel 1 (Hoechst 33342), where nuclei are identified. Second, a Z offset of 1 um is used for capturing mitochondria (MitoTracker Red). […]

SMILES | outcome | AC50
CN(C)c1ccc(Cc2ccc(N(C)C)cc2)cc1 | inactive | –
O=C1CCC(N2C(=O)c3ccccc3C2=O)C(=O)N1 (stereo not given) | inactive | –
CCCCCCc1ccc(O)cc1O | inactive | –
C1N2CN3CN1CN(C2)C3 | inactive | –
CCCCCCCCO | inactive | –
CC(C)CC(C)(O)C#CC(C)(O)CC(C)C (stereo not given) | inactive | –
COCCOCCOCCOC | inactive | –
CCNc1ccccc1 | inactive | –
CCCCCCCCCCCCCCCO | inactive | –
CC(=O)OC[C@H]1O[C@@](COC(C)=O)(O[C@H]2O[C@H](COC(C)=O)[C@@H](OC(C)=O)[C@H](OC(C)=O)[C@H]2OC(C)=O)[C@@H](OC(C)=O)[C@@H]1OC(C)=O | inactive | –
COC(=O)CC(=O)OC | inactive | –
O=P(OC(CCl)CCl)(OC(CCl)CCl)OC(CCl)CCl | – | 50 µM (active)
O=c1[nH]c2ccc(S(=O)CCN3CCC(Cc4ccc(F)cc4)CC3)cc2o1 (stereo not given) | inactive | –
O=C(NS(=O)(=O)/C=C/c1ccccc1)c1ccc(F)cc1Cl | inactive | –
Oc1ccc2c(c1)-c1ccccc1C2 | – | 106 µM (active)
NC(=O)NO | inactive | –
CC(C)CCCCCCOC(=O)c1ccc(C(=O)OCCCCCCC(C)C)c(C(=O)OCCCCCCC(C)C)c1 | inactive | –
COc1cccc(-c2ccc(/C=C\CN3CCCCCC3)cc2Cl)c1 | inactive | –
CC(C)c1cccc(C(C)C)c1N1C(=O)c2ccc(O)cc2C1=O | inactive | –
COC(=O)c1ccccc1O | inactive | –

SMILES | outcome | AC50
Nc1cccc(N)c1 | inactive | –
CC[C@H]1CC[C@H](NCc2cc3c(cc2OC)[C@H]2C[C@H]2C(=O)N3C)[C@H](c2ccccc2)N1 | inactive | –
O=C(O)CC(O)C(=O)O (stereo not given) | inactive | –
CC(C)=CCCC(C)=CC=O | inactive | –
O=C1OC(=O)C2C3C=CC(C3)C12 (stereo not given) | inactive | –
CCCC(=O)OCC | inactive | –
CC1(C)C(=O)N(Br)C(=O)N1Br | inactive | –
CCOC(=O)c1ccc(C2CCC(NC[C@H](O)COc3ccc(O)c(NS(C)(=O)=O)c3)CC2)cc1 (stereo not given in full) | inactive | –
COCCOc1cc2cc(C(=O)NC3CCN(C(C)C)CC3)n(CC(=O)Nc3ccc(Cl)cn3)c2cn1 | inactive | –
CC[C@H](C)C(=O)O[C@H]1C[C@@H](C)C=C2C=C[C@H](C)[C@H](CC[C@@H]3C[C@@H](O)CC(=O)O3)[C@H]21 | inactive | –
O=C(O)CCN(C1(C(=O)NO)CCCC1)S(=O)(=O)c1ccc(Oc2ccc(F)cc2)cc1 | inactive | –
CC[C@H]1OC(=O)[C@H](C)[C@@H](O[C@H]2C[C@@](C)(OC)[C@@H](O)[C@H](C)O2)[C@H](C)[C@@H](O[C@@H]2O[C@H](C)C[C@H](N(C)C)[C@H]2O)[C@](C)(O)C[C@@H](C)C(=O)[C@H](C)[C@@H](O)[C@]1(C)O | inactive | –
CCOc1cccc(-n2cc(C(=O)N3CCN(c4cc(C(=O)O)c5ccccc5c4)CC3)nc2-c2ccc(C)cc2)c1 | inactive | –
CC(C)=CCC/C(C)=C/CO | inactive | –
CC1=CC(=O)CC(C)(C)C1 | inactive | –
CCCN(C1CCN(C(=O)C2CCNCC2)CC1)[C@@H]1CCc2ccc(OC)cc2C1 | inactive | –
C=CCCCCCCCCC(=O)O | inactive | –
CN(C)c1ccc(N=NS(=O)(=O)O)cc1 | inactive | –
CC(C)(O)c1coc(S(=O)(=O)NC(=O)Nc2c3c(cc4c2CCC4)CCC3)c1 | inactive | –
CCCCCCCCCCCCc1ccccc1 | inactive | –

Source: PubChem BioAssay (EPA / NIEHS)
